Here are results for eleven compounds from ChEMBL document CHEMBL3988442, “University of Dundee, Small-Polar-MMV Screening Library” (2021).

For some of these results: Entries with a potency or affinity are not part of this list.

What all share (parameters): scale not given: direction of the effect not stated beside the values
In test [1] the target is Protein translocase subunit SecA (Escherichia coli (strain K12)) (UniProt P10408). Description: Assay to Identify E. coli SecA ATPase Inhibitors. The format is functional. The settings on record: 30 µM.
Protein translocase subunit SecA (Escherichia coli (strain K12)), sequence (P10408 whole entry): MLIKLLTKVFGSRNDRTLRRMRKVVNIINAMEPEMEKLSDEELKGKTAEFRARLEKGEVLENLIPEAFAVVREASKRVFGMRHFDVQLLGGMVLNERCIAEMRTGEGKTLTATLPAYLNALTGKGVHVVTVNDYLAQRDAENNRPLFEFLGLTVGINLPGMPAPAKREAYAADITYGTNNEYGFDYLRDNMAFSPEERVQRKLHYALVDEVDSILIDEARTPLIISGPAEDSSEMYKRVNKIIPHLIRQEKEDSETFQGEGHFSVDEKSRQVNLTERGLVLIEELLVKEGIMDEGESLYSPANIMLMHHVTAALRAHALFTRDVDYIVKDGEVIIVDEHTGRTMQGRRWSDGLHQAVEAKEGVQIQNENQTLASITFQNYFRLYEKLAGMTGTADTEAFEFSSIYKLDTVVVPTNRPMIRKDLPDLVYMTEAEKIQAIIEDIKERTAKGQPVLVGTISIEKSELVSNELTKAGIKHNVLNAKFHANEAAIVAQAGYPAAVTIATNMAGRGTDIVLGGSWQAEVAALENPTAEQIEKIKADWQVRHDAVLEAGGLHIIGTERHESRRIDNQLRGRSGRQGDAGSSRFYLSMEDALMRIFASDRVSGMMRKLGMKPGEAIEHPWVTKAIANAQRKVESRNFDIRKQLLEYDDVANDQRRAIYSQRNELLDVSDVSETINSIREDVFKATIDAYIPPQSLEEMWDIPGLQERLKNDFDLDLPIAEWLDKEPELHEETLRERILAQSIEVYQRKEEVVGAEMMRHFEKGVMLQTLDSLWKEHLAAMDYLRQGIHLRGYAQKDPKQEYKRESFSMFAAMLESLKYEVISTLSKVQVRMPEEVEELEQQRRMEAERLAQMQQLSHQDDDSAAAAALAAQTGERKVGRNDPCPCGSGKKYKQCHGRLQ
Test [2] concerns the target T1, Ubiquitin-activating enzyme e1, putative (Leishmania donovani (strain BPK282A1)) (UniProt E9BSI1).
T1 sequence (whole entry): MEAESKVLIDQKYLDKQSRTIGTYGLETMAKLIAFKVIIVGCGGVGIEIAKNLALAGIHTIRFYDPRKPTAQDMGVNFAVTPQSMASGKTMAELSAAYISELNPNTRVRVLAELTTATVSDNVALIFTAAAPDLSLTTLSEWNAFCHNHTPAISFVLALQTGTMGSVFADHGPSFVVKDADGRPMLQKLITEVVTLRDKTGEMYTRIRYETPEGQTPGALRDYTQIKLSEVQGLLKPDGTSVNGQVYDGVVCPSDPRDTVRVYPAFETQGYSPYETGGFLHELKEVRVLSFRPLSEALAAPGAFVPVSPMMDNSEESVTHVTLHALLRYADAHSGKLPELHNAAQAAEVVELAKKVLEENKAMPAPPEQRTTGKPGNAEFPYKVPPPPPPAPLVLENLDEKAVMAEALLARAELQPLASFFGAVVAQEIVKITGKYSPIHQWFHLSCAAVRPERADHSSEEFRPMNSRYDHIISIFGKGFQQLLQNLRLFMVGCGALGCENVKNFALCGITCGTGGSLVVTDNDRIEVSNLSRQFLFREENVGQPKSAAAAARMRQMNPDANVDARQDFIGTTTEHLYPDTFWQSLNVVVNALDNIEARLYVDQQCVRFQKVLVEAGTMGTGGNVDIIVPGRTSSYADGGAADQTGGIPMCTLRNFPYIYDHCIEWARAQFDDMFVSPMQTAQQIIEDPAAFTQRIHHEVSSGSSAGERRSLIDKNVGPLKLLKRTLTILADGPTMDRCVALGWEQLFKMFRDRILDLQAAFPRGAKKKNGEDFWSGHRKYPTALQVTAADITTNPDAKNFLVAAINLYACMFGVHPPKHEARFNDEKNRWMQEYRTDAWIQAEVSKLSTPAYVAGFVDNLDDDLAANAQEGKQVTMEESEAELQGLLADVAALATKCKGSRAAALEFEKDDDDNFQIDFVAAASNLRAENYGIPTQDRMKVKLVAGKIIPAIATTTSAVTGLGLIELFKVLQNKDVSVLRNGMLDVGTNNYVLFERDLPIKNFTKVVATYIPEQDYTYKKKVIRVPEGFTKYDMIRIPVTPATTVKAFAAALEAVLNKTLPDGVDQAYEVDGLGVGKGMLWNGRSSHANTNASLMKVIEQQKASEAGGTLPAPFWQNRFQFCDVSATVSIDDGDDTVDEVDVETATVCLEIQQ
Description: Leishmania donovani Ubiquitin Activating Enzyme (LdE1). The format is functional. The settings on record: 30 µM.

Test [3] has as its target AMP-activated protein kinase, AMPK (Homo sapiens) (UniProt P54646+O43741+P54619+Q9UGJ0+Q9Y478+Q13131+Q9UGI9). Description: AMP-dependent Kinase enzyme assay. An in vitro enzyme assay that detects ADP turnover that is directly proportional to AMPK activity. This uses naive AMPK that is activated during the assay with MK-8722. The class given is functional. The settings on record: 30 µM.

Test [4] concerns the target Sialic acid-binding Ig-like lectin 9 (Homo sapiens) (UniProt Q9Y336). Description: Hs-Siglec9 ALPHAscreen SOP 20170721. The following applies: 10 µM.
The next test concerns Trypanosoma cruzi. Kind of test: Trypanosoma cruzi phosphomannomutase and mannose-1-phosphate guanylyltransferase assay. The class given is functional. The settings on record: 10 µM.
The target of test [5] is T2, Arginase-2, mitochondrial (Homo sapiens) (UniProt P78540).
T2 sequence (whole entry): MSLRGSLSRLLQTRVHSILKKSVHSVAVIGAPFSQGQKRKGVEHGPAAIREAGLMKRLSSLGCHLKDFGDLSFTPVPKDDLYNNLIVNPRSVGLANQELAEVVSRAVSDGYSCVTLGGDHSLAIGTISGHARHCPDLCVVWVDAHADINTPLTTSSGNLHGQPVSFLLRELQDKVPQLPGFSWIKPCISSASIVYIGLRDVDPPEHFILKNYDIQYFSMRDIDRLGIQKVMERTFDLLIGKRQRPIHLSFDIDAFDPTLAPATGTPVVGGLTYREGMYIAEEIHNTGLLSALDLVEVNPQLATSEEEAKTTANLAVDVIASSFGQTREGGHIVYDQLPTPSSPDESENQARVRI
Kind of test: in vitro enzyme assay to detect the production of urea directly proportional to the activity of Arginase II. Note: in the data most compounds retested in dose-response had high values. The settings on record: 33.3 µM. The class given is functional.

Test [6] concerns the target T3, Proteasome subunit beta (Trypanosoma cruzi) (UniProt O96673).
T3 sequence (whole entry): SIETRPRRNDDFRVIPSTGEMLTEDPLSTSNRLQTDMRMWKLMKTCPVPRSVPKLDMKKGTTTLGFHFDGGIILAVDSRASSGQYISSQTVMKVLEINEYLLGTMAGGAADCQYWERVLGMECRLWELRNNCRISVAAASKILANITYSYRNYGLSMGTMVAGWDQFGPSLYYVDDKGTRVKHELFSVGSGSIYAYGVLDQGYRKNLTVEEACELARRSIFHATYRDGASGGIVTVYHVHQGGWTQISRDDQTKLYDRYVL
Kind of test: Trypanosoma cruzi proteasome chymotrypsin-like activity (TcProtChymo) assay. Note: in the data most compounds retested in dose-response had high values. The class given is functional. The following applies: 9.37 µM.

For the next test, the species on record is Homo sapiens. Description: To identify inhibition of the IFN signalling (Jak-Stat) pathway via expression of an eGFP reporter gene under the control of an IFN-stimulated response element (ISRE) containing MxA promoter. The following applies: 30 µM. The class given is functional. A general note: A reporter such as luciferase makes a cellular process visible.

Test [7] deals with T4, Tyrosyl-tRNA synthetase, putative (Trypanosoma cruzi (strain CL Brener)) (UniProt Q4DSP6).
T4 sequence (whole entry): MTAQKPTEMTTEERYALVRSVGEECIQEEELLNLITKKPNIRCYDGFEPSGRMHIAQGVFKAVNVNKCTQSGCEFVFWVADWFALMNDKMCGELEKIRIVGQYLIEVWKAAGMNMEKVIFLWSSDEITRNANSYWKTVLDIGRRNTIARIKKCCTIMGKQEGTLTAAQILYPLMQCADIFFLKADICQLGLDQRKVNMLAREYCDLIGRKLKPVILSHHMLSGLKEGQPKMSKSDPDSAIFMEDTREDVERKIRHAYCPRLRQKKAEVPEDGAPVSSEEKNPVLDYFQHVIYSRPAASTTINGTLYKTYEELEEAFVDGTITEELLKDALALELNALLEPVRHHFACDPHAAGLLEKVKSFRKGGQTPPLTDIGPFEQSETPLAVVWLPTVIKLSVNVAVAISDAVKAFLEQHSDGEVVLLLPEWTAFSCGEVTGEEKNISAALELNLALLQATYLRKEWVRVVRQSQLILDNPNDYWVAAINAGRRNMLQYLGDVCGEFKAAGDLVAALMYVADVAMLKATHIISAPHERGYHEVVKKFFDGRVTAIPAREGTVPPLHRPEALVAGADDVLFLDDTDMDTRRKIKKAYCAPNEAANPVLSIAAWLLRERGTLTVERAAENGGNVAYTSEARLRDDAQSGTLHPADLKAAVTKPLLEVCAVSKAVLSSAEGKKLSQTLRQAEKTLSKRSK
Kind of test: Trypanosoma cruzi tyrosyl tRNA synthetase (TcYRS) _High Tyrosine SOP. Note: in the data most compounds retested in dose-response had high values. The following applies: 30 µM. The format is functional.

In test [8] the target is T4, Tyrosyl-tRNA synthetase, putative (Trypanosoma cruzi (strain CL Brener)). Description: Trypanosoma cruzi tyrosyl tRNA synthetase (TcYRS) SOP. The class given is functional. The settings on record: 30 µM.
Test [9] concerns the target Chromo domain-containing protein 1 (Saccharomyces cerevisiae (strain ATCC 204508 / S288c) (Baker's yeast)) (UniProt P32657). Description: ScCHD-1 Enzyme Inhibition Assay. Note: in the data most compounds retested in dose-response had high values. The class given is functional. The settings on record: 30 µM.

Sialic acid-binding Ig-like lectin 9 (Homo sapiens), sequence (Q9Y336 whole entry): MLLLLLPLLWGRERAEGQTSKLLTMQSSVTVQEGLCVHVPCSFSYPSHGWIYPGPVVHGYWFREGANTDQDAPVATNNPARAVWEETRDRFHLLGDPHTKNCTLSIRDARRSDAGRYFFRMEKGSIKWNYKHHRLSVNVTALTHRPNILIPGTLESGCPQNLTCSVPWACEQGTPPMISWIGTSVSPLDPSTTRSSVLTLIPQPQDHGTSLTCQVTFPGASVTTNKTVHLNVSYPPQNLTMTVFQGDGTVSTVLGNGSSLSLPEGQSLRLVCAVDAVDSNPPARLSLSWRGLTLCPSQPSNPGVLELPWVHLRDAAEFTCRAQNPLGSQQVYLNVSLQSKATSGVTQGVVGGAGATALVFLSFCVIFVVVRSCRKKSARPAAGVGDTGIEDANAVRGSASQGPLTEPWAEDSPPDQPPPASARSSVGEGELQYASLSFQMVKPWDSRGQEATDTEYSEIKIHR
Chromo domain-containing protein 1 (Saccharomyces cerevisiae (strain ATCC 204508 / S288c) (Baker's yeast)), sequence (P32657 whole entry, the tested form may be a part): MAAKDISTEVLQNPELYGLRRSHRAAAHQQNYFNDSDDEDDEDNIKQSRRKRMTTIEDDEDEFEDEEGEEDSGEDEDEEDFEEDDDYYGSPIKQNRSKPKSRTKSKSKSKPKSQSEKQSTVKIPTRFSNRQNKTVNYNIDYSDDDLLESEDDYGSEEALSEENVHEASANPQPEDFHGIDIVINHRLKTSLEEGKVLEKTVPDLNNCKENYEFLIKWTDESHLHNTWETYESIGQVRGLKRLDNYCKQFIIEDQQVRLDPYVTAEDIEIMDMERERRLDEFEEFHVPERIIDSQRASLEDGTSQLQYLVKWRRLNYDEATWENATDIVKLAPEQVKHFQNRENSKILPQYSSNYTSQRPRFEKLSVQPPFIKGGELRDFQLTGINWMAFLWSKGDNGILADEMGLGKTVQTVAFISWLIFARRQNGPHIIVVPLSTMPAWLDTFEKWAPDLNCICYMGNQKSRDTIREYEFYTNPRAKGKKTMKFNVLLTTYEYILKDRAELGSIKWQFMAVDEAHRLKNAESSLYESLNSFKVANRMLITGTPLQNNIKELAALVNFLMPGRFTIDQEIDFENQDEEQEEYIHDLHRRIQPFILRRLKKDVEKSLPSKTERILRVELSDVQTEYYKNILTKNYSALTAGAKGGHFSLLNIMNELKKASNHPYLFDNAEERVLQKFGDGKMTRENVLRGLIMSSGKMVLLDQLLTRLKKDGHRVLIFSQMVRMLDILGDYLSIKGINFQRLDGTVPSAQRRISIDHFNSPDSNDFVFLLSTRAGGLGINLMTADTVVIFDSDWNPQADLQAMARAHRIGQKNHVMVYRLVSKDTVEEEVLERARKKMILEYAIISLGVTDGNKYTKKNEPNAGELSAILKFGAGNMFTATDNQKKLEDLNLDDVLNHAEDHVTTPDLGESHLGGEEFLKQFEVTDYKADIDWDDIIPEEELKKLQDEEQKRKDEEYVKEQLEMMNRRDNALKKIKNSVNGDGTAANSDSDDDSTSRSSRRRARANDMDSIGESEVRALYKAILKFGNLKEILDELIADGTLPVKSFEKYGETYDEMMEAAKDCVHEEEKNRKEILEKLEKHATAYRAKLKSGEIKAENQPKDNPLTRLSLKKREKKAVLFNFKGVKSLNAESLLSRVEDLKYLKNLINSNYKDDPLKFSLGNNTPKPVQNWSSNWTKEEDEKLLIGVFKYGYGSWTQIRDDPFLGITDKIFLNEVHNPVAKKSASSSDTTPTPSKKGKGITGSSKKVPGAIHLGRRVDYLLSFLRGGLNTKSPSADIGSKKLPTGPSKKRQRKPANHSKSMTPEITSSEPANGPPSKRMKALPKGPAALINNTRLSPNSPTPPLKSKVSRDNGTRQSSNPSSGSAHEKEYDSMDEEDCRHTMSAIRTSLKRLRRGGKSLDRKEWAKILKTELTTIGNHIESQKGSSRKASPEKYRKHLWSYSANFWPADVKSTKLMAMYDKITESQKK

As to `Cc1cc(C)n(CC(C)CNC(=O)[C@@H](C)NC(=O)OC(C)(C)C)n1` (stereo partly specified), the Percent Effect was -2.44% in [1]; 7.89% in [2]; 3.79% in test [3]; 1.85% in test [4]; 0.487% with Trypanosoma cruzi; -5.92% in [5]. Further, the Percent Effect in test [6] is 17.7%; in the test filed under Homo sapiens, -12.5%; in test [7] it was 4.25%; in test [8], 13%; in test [9] it was -2.31%.

As to `Cn1c(CC2CCS(=O)(=O)C2)nnc1SCCOc1cccc(Cl)c1` (stereo unspecified), the Percent Effect in test [1] was -2.94%; in test [2] it was 10.8%; in test [3], -5.55%; in [4], 20.9%; with Trypanosoma cruzi, 4.99%; in test [5] it was 3.23%. Also, the Percent Effect is 14.8% in test [6]; -7.24% in the test filed under Homo sapiens; 4.3% in [7]; 16.1% in test [8]; -10.4% in test [9].

For the compound `Cc1cccc(-c2noc(CN3CCC(N4CCNC4=O)CC3)n2)c1`, the Percent Effect in test [1] was -6.31%; in test [2], 13%; in [3] it was 4.11%; in test [4], 4.47%; in the test on Trypanosoma cruzi, 0.374%; in test [5], -1.78%. Further, the Percent Effect in [6] was -2.2%; in the test filed under Homo sapiens, 21.5%; in [7] it was 7.77%; in test [8], 12.2%; in test [9], -3.52%.

With `Cc1noc(NC(=O)c2ccc(C)c(F)c2)n1`, the Percent Effect in test [1] was -3.93%; in [2], 20.2%; in test [3] it was 3.63%; in test [4], -2.91%; in the test with Trypanosoma cruzi it was 4.63%; in [5] it was 0%. For the same compound, the Percent Effect is 11.7% in test [6]; 64% in the test filed under Homo sapiens; 9.36% in test [7]; 26.6% in test [8]; -5.98% in [9].

On to `O=C(NCCC(=O)N1CCCC1)c1nn(-c2ccccc2F)cc1O`, for which the Percent Effect in test [1] was -10.5%; in test [2] it was 10.8%; in test [3], -8.26%; in test [4], 24.5%; with Trypanosoma cruzi, 8.82%; in test [5], -0.554%. The Percent Effect in test [6] was 8.08%; in the test listed under Homo sapiens, 17.9%; in test [7], 5.94%; in test [8] it was 15.8%; in test [9] it was -11.4%.

Regarding `O=C1CC2(CCN(CCO)CC2)CN1Cc1cc(F)cc(F)c1`, the Percent Effect in test [1] was -3.75%; in [2], 6.94%; in test [3], -9.77%; in test [4] it was 27.6%; in the test on Trypanosoma cruzi, 4.18%; in test [5] it was 13.7%. Besides, the Percent Effect was 11.2% in test [6]; -13.2% in the test listed under Homo sapiens; 2.1% in [7]; 10.3% in test [8]; -9.52% in test [9].

`CC(C)(C)c1cnc(CN2CCCC2Cn2cccn2)o1` (stereo unspecified): the Percent Effect in test [1] was -0.386%; in [2], 0%; in test [3], 6.71%; in [4] it was -3.67%; in the test on Trypanosoma cruzi, 5.19%; in test [5], -0.38%. In addition, the Percent Effect in [6] is 5.16%; in the test listed under Homo sapiens it was -9.18%; in [7], 2.46%; in [8] it was 3.8%; in test [9], -4.77%.

Take `Cc1ccc(CC(=O)N2CSCC2C(=O)N(C)Cc2ccco2)o1` (stereo unspecified): the Percent Effect in [1] is -2.18%; in test [2] it was 2.63%; in test [3], 17.7%; in test [4] it was -8.06%; in the test with Trypanosoma cruzi, -2.89%; in test [5], 3.24%. The Percent Effect in test [6] is 7.02%; in the test filed under Homo sapiens it was -5.97%; in test [7], 3.45%; in [8], 1.24%; in test [9], -0.996%.

Regarding `CCc1nnc2n1CCN(C(=O)C(C)COCc1ccccc1)C2` (stereo unspecified), the Percent Effect in [1] was -1.9%; in [2], 10.5%; in test [3], 0.611%; in test [4] it was -4.15%; with Trypanosoma cruzi, 7.94%; in test [5], -1.44%. Also, the Percent Effect in test [6] is 6.68%; in the test listed under Homo sapiens it was -1.54%; in test [7], 3.45%; in test [8], 16.1%; in [9], -2.72%.

For the compound `CC(COc1ccc(F)cc1F)NC(=O)NCCN1CCOCC1` (stereo unspecified), the Percent Effect is -3.66% in test [1]; 10.5% in test [2]; 7.15% in test [3]; -1.15% in test [4]; 4.77% in the test on Trypanosoma cruzi; -5.92% in test [5]. In addition, the Percent Effect in test [6] is 16%; in the test filed under Homo sapiens it was -26.7%; in test [7], 1.06%; in test [8], 13%; in [9] it was -2.74%.

Turning to `COc1ccc(S(=O)(=O)N2CCCC3(CCCN3S(C)(=O)=O)C2)cc1` (stereo unspecified), the Percent Effect is -2.95% in test [1]; 10.8% in test [2]; -2.61% in [3]; -2.37% in [4]; -8.31% in the test on Trypanosoma cruzi; -2.73% in test [5]. Besides, the Percent Effect in test [6] was 12.3%; in the test filed under Homo sapiens it was 7.81%; in test [7], 0%; in test [8], 8.64%; in [9], -3.67%.
